The campaign covered roughly 330,000 compounds. About 4,400 (1.3%) were called active. This is one part of a sample in which actives are shown more often than they occur. A number with no mark means an inactive call.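 The calls were made as follows: active = growth inhibition of the mutant yeast at or above 50%; inactive = the rest.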

This assay is described as follows: growth inhibition of tim23-1 ts yeast – luminescence, uHTS, primary screen (AID 463212).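 Also: temperature-sensitive mutant grown at 25 °C; plate controls were DMSO-treated mutant yeast for no effect and medium wells lacking yeast for full effect.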 The following applies: S. cerevisiae tim23-1 growth, BacTiter-Glo luminescence, 24 h; at 20 µM; active compounds read high.
For `O=C(Nc1ccccc1)c1ccc2c(c1)OCCCO2`, the inhibition was 51% (active).
To `C/C(=N\NC(=O)c1ccc(NS(=O)(=O)c2cccs2)cc1)c1ccc2ccccc2c1` belongs 10.6%; to `CCCc1[nH]nc2c1C(c1ccc(OC)c(Cn3nc(C)c(Br)c3C)c1)C(C#N)=C(N)O2` (stereo not drawn), 0.046%.
Consider `O=C(CCCNS(=O)(=O)c1cccc2nsnc12)NCCN1CCN(c2ccccc2F)CC1`, for which the inhibition is 1.63%.
Regarding `O=C(Nc1ccc2oc(-c3ccccc3F)nc2c1)c1ccco1`, the inhibition was 57.8% (active).
With `Cc1cc(C)nc(SCC(=O)N(C)C)n1` the figure was 3.33%; with `CC(C(=O)Nc1ccccc1-c1ccccc1)N1CCOCC1` (stereo not drawn), 7.67%; with `COc1ccc2nc(NC(=O)[C@@H]3CCCN3C(=O)c3cccs3)sc2c1`, 25.9%.
With `O=C1NC[C@@H](Cc2ccc(O)cc2)N(CCc2cccc(F)c2)C1=O` the figure was 11.4%; with `COc1ccc(C2CC(c3ccc(C)cc3)Nc3ncnn32)cc1` (stereo not drawn), 27.1%; with `Cn1c(Nc2ccccc2)cc(=O)n(C)c1=O`, 6.86%.
For the compound `Cc1cc(C(=O)N/N=C\C(Br)=C\c2ccccc2)c(C)o1`, the inhibition was 55.9% (active).
Take `Clc1ncn(CCOc2ccccc2)c1Cl`: the inhibition was -4.79%.
To `CCOc1ccc(C(C)C)cc1S(=O)(=O)n1nc(C)cc1C` belongs 36.9%; to `O=C(N/N=C\c1cc(Br)c(Br)o1)C1COc2ccccc2O1` (stereo not drawn), 50.2% (active); to `O=C(c1ccco1)N1CCN(C(=O)C2CCCN(S(=O)(=O)c3cccc4nsnc34)C2)CC1` (stereo not drawn), 9.26%.
For the compound `COc1ccc(C(C[N+](=O)[O-])n2nc(C)cc2C)cc1` (stereo not drawn), the inhibition was 84.7% (active).
With `CSc1ccccc1OCc1cc(C(=O)N2C[C@H]3CC[C@H]2C3)no1` the figure was 18.7%.
Regarding `COc1ccc(/C=C(\C#N)C(=O)OCC(=O)N(C)C2CCS(=O)(=O)C2)cc1` (stereo not drawn), the inhibition is -18.1%.
`O=C(O)c1cccc(NC(=S)N/N=C/c2c[nH]c3ccccc23)c1`: the inhibition was 7.37%.
As for `O=C(COc1ccc([N+](=O)[O-])cc1Cl)Nn1cnnc1`, the inhibition is 6.97%.
Consider `CC1(C)C=Cc2c(ccc3c2OC[C@@H](c2ccc(O)cc2O)C3)O1`, for which the inhibition was 81.8% (active).
As for `COc1ccc(NC(=O)/C(Cl)=C(/Cl)S(=O)Cc2ccc(C)cc2)cn1` (stereo not drawn), the inhibition was 67% (active).
As for `CN(CC(=O)Nc1ccccc1[N+](=O)[O-])Cc1ccc(Br)cc1`, the inhibition is 1.11%.
On to `CCCn1c(N)c(C(=O)CSc2nnc3n2CCCCC3)c(=O)[nH]c1=O`, for which the inhibition was 7.27%.
Consider `Nc1nc(SCC(=O)Nc2ccc(Cl)cc2C(F)(F)F)n[nH]1`, for which the inhibition is 3.1%.
With `CC(=O)Nc1ccc(NC(=O)COC(=O)C2CCC(C(C)(C)C)CC2)cc1` (stereo not drawn) the figure was 32.6%; with `Cn1nnc2cc(C(=O)NCCC3=CCCCC3)ccc21`, -1.3%; with `O=C(NC1(C(F)(F)F)NC(=O)N(C2CCCCC2)C1=O)c1ccco1` (stereo not drawn), 14.4%.
As for `C=CCn1c(Cn2nnc3ccccc32)nnc1SCC(=O)N/N=C/c1cc(Br)cc(OC)c1O`, the inhibition was 7.67%.
`N/C(=N\OC(=O)CCC1CCCCC1)c1ccccn1`: the inhibition was 30.2%.
For `CC[C@]1(C(=O)OC)[C@H]2C(=O)N(Cc3ccccc3)C(=O)[C@H]2[C@H]2CN=C(SCc3ccccc3)N21`, the inhibition was 37.7%.
Consider `Cc1cc(NC(=O)CSCc2nc(-c3cccc(Cl)c3)oc2C)no1`, for which the inhibition is 1.1%.
On to `O=C1C(=O)N(CC2COc3ccccc3O2)c2ccccc21` (stereo not drawn), for which the inhibition was 72.4% (active).
`O=C(NC(Nc1nc2ccc([N+](=O)[O-])cc2s1)(C(F)(F)F)C(F)(F)F)c1ccccc1`: the inhibition was 80.5% (active).
`CCn1cc(C(=O)NC2CCCCCC2)c(=O)c2cc(S(=O)(=O)N3CCCCC3)ccc21`: the inhibition is 12.1%.
Take `Cc1cccc(N2CCN(C(=O)/C=C/c3ccco3)CC2)c1C`: the inhibition was 38.9%.
Take `CCc1ccc(NC(=O)CS(=O)CC(=O)N2CCN(c3ccccc3F)CC2)cc1` (stereo not drawn): the inhibition is -23.1%.
For the compound `CCN=c1sc(C(=O)Nc2ccccc2)c(C)n1CC`, the inhibition was -9.39%.
Turning to `CC(=O)C1=C(C)NC(C)=C(C(C)=O)C1c1cn(-c2ccccc2)nc1-c1cccs1`, the inhibition is 29.1%.
Regarding `COc1ccc(CNC(=O)/C(C#N)=C/c2cccc(OC)c2OC)cc1`, the inhibition was 71.3% (active).
With `C[C@H](NC(=O)C1CC(=O)N(c2ccc3c(c2)OCO3)C1)C(=O)NCc1ccco1` (stereo partly drawn) the figure was 13.9%; with `O=C(NCc1ccccc1Cl)C1CCCO1` (stereo not drawn), 3.86%.
In the case of `Cc1occc1C(=O)N/N=C/c1ccc(-c2cccc([N+](=O)[O-])c2)o1`, the inhibition was 26%.
On to `C/C(=N\NC(=S)NCc1ccccc1)C1CCCCC1`, for which the inhibition was 22.7%.
Take `C=CCNC(=S)N1CCc2[nH]c3ccccc3c2C1`: the inhibition is -8.13%.
On to `O=C(Nc1ccccc1)c1cc2ccccc2[nH]1`, for which the inhibition was -6.12%.
For the compound `COc1ccc(C/C(N)=N/OC(=O)c2ccco2)cc1OC`, the inhibition was 2.63%.
Consider `CC(C)(C)NC(=O)CN1CCC(NC(=O)C23CC4CC(CC(C4)C2)C3)CC1`, for which the inhibition was 18%.
For the compound `CC(C)C[C@H](NC(=O)NCCc1ccc(Cl)cc1)C(=O)O`, the inhibition was 9.43%.
On to `Cc1c(C)c2ccc(OCC(=O)N3CCN(c4cccc(Cl)c4)CC3)cc2oc1=O`, for which the inhibition was -6.57%.
With `CCOc1ccc(CCNC(=O)CCc2nnc3ccc(N4CCCC4)nn23)cc1OCC` the figure was 10.2%; with `O=C1NC(Nc2nc3ccccc3s2)(C(F)(F)F)C(=O)N1C1CCCCC1` (stereo not drawn), 58.9% (active).
On to `O=c1c2ccccc2[nH]c(=S)n1CCN1CCC(=C(c2ccc(F)cc2)c2ccc(F)cc2)CC1`, for which the inhibition was 75.8% (active).
In the case of `COc1ccc(S(=O)(=O)N2CCOCC2)cc1NC(=O)CSc1cc(C)ccc1C`, the inhibition was 7.5%.
As for `O=C(CNc1cccc(S(=O)(=O)N2CCCCC2)c1)Nc1ccccc1F`, the inhibition was 14.8%.
To `Cc1csc(NC(=O)c2ccc(C)s2)n1` belongs 17%; to `O=S(=O)(NCCCc1ccccc1)c1ccc(Br)cc1`, 33.6%; to `COc1cc(Br)cc(/C=N/c2ncn[nH]2)c1O`, 72.2% (active).
As to `O=C1CSC(=S)N1c1ccc(O)cc1`, the inhibition is 11.4%.
`O=C(NC(=S)Nc1ccccc1N1CCCCC1)c1ccc(F)cc1`: the inhibition is 32.5%.
`N#C[C@]1(S(=O)(=O)c2ccccc2)C[C@@H]2ON=C(c3cccc(Br)c3)[C@@H]2C1`: the inhibition is 24.4%.
`Fc1ccc(-c2ccc(NCCN3CCOCC3)nn2)cc1`: the inhibition is -3.29%.

As a reminder, the inhibition is the relative decrease from the control value, in per cent.

(Values after PubChem BioAssay AID463212 (Sanford-Burnham Center for Chemical Genomics, 2010).)
